From the supplement of paper PMC12819154, “High-throughput peptide-centric local stability assay extends protein–ligand identification to membrane proteins, tissues and bacteria” (Nature Structural & Molecular Biology, 2025)

Compound: Nc1ncnc2c1ncn2[C@@H]1O[C@H](COP(=O)(O)OP(=O)(O)OP(=O)(O)O)[C@@H](O)[C@H]1O [adenosine 5'-triphosphate]
Test: log2 fold change of tryptic peptide abundance, ligand vs vehicle (limited proteolysis) (log2 ratio); higher = more trypsin-susceptible (destabilized)
Conditions: ligand concentration: 5 mM; sample: E. coli desalted lysate; replicate design: treated before aliquoting
Experimental: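 HT-PELSA: desalted E. coli K-12 BW25113 lysate (with 12 mM MgCl2) incubated with 5 mM ATP (pH 7) or water for 30 min at 25 C, then a 4 min trypsin pulse at 22 C. Peptides were quantified by DIA-MS (4 replicates). Value is the peptide log2 fold change (treated/control); negative = stabilized. Scale: negative = ligand-stabilized region.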
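Also: lysate desalted by size exclusion to strip endogenous ATP, peptide intensities built from DIA-NN precursor signals, and peptides missing any value discarded before comparison.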

| Target | log2 fold change |
| --- | --- |
| UniProt P39180 (peptide sequence: NLNGQNGTISLR, peptide start residue: 603) | 0.735 |
| UniProt P77376 (peptide sequence: VGLIGYGYASK, peptide start residue: 7) | -1.01 |
| UniProt P45799 (peptide sequence: SLQKPTILNVETVAR, peptide start residue: 4) | -1.1 |
| UniProt P00960 (peptide sequence: AVAEAYYASREALGFPMCNKDK, peptide start residue: 282) | 0.93 |
| UniProt P76543 (peptide sequence: NSQLGWCR, peptide start residue: 147) | -0.802 |
| UniProt P77754 (peptide sequence: DLNLTDAQK, peptide start residue: 54) | -0.35 |
| UniProt P33371 (peptide sequence: ICPELQNASR, peptide start residue: 49) | 0.883 |
| UniProt P08401 (peptide sequence: NVQEGGVLASLR, peptide start residue: 457) | 0.651 |
| UniProt P30750 (peptide sequence: TVFGNVALPLELDNTPKDEVKR, peptide start residue: 98) | 0.668 |
| UniProt P39310 (peptide sequence: VWHAPDNFR, peptide start residue: 14) | -0.8 |
| UniProt P0CF91 (peptide sequence: SLLHLDALR, peptide start residue: 320) | 0.694 |
| UniProt P77610 (peptide sequence: WLNAHEEGYHK, peptide start residue: 18) | -0.358 |
| UniProt P75824 (peptide sequence: AGVCGCCK, peptide start residue: 275) | 0.616 |
| UniProt P45568 (peptide sequence: ESLVTCGR, peptide start residue: 126) | 0.779 |
| UniProt P0A9K7 (peptide sequence: HVGGDELDKLLAGK, peptide start residue: 224) | -0.493 |
| UniProt P09029 (peptide sequence: DVFPIIADR, peptide start residue: 72) | -2.73 |
| UniProt P77737 (peptide sequence: TRCPIAGPECAK, peptide start residue: 302) | 2.24 |
| UniProt P76256 (peptide sequence: DENGIWHGEETEAVLKPEIVHER, peptide start residue: 130) | -0.588 |
| UniProt P76419 (peptide sequence: GGDCAPTREELLLAHK, peptide start residue: 304) | -1.82 |
| UniProt P07604 (peptide sequence: YAWPGNVR, peptide start residue: 410) | -1.06 |
| UniProt P25888 (peptide sequence: DLMASAQTGTGK, peptide start residue: 40) | -1.66 |
| UniProt P77302 (peptide sequence: KEEETALSCR, peptide start residue: 80) | -1.39 |
| UniProt P77485 (peptide sequence: GTVAVTSDAR, peptide start residue: 461) | -0.644 |
| UniProt P17846 (peptide sequence: IHKGDFR, peptide start residue: 385) | 1.23 |
| UniProt P37692 (peptide sequence: AYVLPNSFK, peptide start residue: 84) | -1.08 |
| UniProt P08142 (peptide sequence: KRFTGAEFIVHFLEQQGIK, peptide start residue: 11) | 1.49 |

| Target | log2 fold change |
| --- | --- |
| UniProt P33343 (peptide sequence: LSLITNDKITGNDK, peptide start residue: 95) | -0.561 |
| UniProt P00903 (peptide sequence: GLANPLTVTR, peptide start residue: 117) | -0.376 |
| UniProt P22188 (peptide sequence: LWCVFGCGGDRDK, peptide start residue: 380) | -1.25 |
| UniProt P16095 (peptide sequence: VGIGPSSSHTVGPMK, peptide start residue: 10) | 0.369 |
| UniProt P38097 (peptide sequence: VTVYEPQQAAAHSER, peptide start residue: 840) | -1.32 |
| UniProt P42632 (peptide sequence: IKALPTYR, peptide start residue: 593) | 0.596 |
| UniProt P39342 (peptide sequence: MGPVTEDER, peptide start residue: 387) | -1.06 |
| UniProt P14081 (peptide sequence: EHLLQLPER, peptide start residue: 159) | -1.29 |
| UniProt P36929 (peptide sequence: VYDNLKR, peptide start residue: 286) | -1.2 |
| UniProt P09980 (peptide sequence: AANILIANNPHVFEKR, peptide start residue: 286) | -3.41 |
| UniProt P19323 (peptide sequence: ELENVIER, peptide start residue: 600) | -0.833 |
| UniProt P31060 (peptide sequence: ALAGELPLLKGER, peptide start residue: 48) | -1.32 |
| UniProt Q47622 (peptide sequence: KMNADDVVFTFQR, peptide start residue: 117) | 1.14 |
| UniProt P30864 (peptide sequence: KIIASPDYISR, peptide start residue: 165) | 1.32 |
| UniProt P37759 (peptide sequence: EQITYVADRPGHDRR, peptide start residue: 289) | -0.709 |
| UniProt P32131 (peptide sequence: QQHKADQYLDALEQEIVHR, peptide start residue: 78) | 1.02 |
| UniProt P61517 (peptide sequence: DLDVTATNR, peptide start residue: 190) | 0.547 |
| UniProt P76257 (peptide sequence: GQPLVVEAGTGTGK, peptide start residue: 38) | -0.82 |
| UniProt P37908 (peptide sequence: RNQDMLLSVLDLEK, peptide start residue: 188) | -2.2 |
| UniProt P0AFU8 (peptide sequence: FSDEIGGHLMSGHIMTTAEVAK, peptide start residue: 90) | 0.559 |
| UniProt Q47129 (peptide sequence: LDADLPMVQLSHR, peptide start residue: 141) | -1.3 |
| UniProt P31808 (peptide sequence: TGMTFDAQPGR, peptide start residue: 236) | -0.533 |
| UniProt P00893 (peptide sequence: HSQSYMQSLPDFVR, peptide start residue: 493) | 0.316 |
| UniProt P29131 (peptide sequence: MAGHTNCIR, peptide start residue: 306) | -0.526 |
| UniProt P37745 (peptide sequence: WVGVLLSADNK, peptide start residue: 98) | -0.542 |
| UniProt P39399 (peptide sequence: AAGVSPVVVR, peptide start residue: 118) | 0.3 |
